# Experimental data as given in paper PMC7862700, “An all-to-all approach to the identification of sequence-specific readers for epigenetic DNA modifications on cytosine”.
# Columns and labels:
# Assay in all cases: DAPPL (digital affinity profiling via proximity ligation, sequencing); 10 mM Tris-HCl pH 7.5, 50 mM NaCl, 1 mM DTT, 4% glycerol, room temperature, 30 min; GST-TFs on glutathione beads, 16-mer random dsDNA library, 0.1% formaldehyde crosslink after washing; high values mean tight binding
# ELK1 = molecular target: T1, ELK1 (Homo sapiens, UniProt P19419 1-428); conditions: protein: recombinant; tags: N-terminal GST; dsDNA, one strand shown
# T1 sequence: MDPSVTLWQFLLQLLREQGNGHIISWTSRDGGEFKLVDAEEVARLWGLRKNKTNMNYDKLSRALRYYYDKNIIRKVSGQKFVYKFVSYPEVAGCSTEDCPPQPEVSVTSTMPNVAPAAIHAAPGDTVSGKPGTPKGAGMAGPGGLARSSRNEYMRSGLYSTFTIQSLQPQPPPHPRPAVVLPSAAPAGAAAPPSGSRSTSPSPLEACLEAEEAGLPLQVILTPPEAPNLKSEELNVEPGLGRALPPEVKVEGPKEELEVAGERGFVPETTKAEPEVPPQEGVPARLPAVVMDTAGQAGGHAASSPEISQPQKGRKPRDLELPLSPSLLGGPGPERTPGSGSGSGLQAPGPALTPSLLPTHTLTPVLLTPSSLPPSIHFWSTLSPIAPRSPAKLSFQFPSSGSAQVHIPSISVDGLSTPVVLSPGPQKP
# Procedure, shortened: (§1)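 Pools were built from human transcription factors expressed in yeast as GST fusions, captured on glutathione beads and DNA-barcoded, along with a tag-only sample. Incubation with 200 nmole of a 16-mer random double-stranded DNA library lasted 30 min at room temperature in Tris/NaCl/DTT/glycerol buffer, and was followed by washing, 0.1% formaldehyde crosslinking, proximity ligation, PCR amplification and Illumina NextSeq500 sequencing. Binding signal is the quotient of each hexamer's read frequency for a factor and its frequency for the tag-only sample.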
# GABPA = molecular target: T2, GABPA (Homo sapiens, UniProt Q06546 1-454); conditions: protein: recombinant; tags: N-terminal GST; dsDNA, one strand shown
# T2 sequence: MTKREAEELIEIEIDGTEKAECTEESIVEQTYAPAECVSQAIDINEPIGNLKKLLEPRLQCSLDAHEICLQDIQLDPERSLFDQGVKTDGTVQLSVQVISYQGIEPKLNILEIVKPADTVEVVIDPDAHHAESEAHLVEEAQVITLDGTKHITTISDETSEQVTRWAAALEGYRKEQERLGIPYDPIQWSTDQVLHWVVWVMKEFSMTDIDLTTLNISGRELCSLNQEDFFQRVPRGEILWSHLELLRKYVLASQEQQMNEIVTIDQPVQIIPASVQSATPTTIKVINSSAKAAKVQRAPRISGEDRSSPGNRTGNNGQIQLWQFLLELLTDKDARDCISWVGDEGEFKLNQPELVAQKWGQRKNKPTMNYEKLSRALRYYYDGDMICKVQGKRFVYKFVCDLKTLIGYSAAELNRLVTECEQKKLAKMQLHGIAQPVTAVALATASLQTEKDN
# Procedure, shortened: as §1
# ELK3 = molecular target: T3, ELK3 (Homo sapiens, UniProt P41970 1-407); conditions: protein: recombinant; tags: N-terminal GST; dsDNA, one strand shown
# T3 sequence: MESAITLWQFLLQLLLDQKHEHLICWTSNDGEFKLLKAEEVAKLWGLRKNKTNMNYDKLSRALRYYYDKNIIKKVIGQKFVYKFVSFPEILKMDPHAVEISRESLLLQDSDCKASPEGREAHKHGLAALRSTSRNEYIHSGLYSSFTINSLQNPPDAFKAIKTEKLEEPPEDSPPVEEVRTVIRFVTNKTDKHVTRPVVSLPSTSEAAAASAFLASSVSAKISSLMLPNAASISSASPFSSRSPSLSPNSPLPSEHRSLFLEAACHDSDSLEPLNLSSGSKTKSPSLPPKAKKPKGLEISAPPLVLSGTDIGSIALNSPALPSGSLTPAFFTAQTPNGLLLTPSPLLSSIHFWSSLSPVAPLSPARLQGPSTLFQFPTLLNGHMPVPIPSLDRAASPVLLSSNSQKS
# Procedure, shortened: as §1
# FEV = molecular target: T4, FEV (Homo sapiens, UniProt Q99581 1-238); conditions: protein: recombinant; tags: N-terminal GST; dsDNA, one strand shown
# T4 sequence: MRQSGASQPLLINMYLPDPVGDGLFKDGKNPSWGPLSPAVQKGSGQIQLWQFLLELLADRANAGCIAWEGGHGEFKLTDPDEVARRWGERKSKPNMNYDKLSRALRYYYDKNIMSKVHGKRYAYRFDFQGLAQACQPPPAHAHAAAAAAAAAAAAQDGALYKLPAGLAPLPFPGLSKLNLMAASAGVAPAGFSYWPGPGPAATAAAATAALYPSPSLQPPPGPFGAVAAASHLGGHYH
# Procedure, shortened: as §1
# HSF1 = HSF1 (Homo sapiens, UniProt Q00613 1-529); conditions: protein: recombinant; tags: N-terminal GST; chain copies: 3; dsDNA, one strand shown
# Procedure, shortened: as §1
# ELK4 = molecular target: T5, ELK4 (Homo sapiens, UniProt P28324-2 1-405); conditions: protein: recombinant; tags: N-terminal GST; dsDNA, one strand shown
# T5 sequence: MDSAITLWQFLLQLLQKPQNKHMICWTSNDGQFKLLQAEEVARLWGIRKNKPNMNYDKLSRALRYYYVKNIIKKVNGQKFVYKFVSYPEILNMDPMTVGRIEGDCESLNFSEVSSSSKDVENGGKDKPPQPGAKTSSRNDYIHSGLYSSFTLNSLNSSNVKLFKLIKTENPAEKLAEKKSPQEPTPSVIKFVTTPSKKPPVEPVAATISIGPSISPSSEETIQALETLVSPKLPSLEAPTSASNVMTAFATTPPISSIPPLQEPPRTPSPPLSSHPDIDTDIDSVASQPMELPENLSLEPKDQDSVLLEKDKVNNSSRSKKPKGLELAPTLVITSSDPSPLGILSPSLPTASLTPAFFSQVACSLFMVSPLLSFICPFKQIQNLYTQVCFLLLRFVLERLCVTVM
# Procedure, shortened: as §1
# ETV2 = molecular target: T6, ETV2 (Homo sapiens, UniProt O00321 1-342); conditions: protein: recombinant; tags: N-terminal GST; dsDNA, one strand shown
# T6 sequence: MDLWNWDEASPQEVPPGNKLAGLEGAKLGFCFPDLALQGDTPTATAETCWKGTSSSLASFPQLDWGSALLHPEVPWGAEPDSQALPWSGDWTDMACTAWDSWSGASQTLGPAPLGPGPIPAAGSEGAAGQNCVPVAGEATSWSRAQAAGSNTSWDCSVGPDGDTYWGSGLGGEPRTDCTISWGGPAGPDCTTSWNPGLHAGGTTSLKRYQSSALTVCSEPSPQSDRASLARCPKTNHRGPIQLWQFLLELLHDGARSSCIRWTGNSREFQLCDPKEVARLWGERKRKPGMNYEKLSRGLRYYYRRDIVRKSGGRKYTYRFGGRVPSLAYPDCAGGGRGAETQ
# Procedure, shortened: as §1
# ELF3 = molecular target: T7, ELF3 (Homo sapiens, UniProt P78545 1-371); conditions: protein: recombinant; tags: N-terminal GST; dsDNA, one strand shown
# T7 sequence: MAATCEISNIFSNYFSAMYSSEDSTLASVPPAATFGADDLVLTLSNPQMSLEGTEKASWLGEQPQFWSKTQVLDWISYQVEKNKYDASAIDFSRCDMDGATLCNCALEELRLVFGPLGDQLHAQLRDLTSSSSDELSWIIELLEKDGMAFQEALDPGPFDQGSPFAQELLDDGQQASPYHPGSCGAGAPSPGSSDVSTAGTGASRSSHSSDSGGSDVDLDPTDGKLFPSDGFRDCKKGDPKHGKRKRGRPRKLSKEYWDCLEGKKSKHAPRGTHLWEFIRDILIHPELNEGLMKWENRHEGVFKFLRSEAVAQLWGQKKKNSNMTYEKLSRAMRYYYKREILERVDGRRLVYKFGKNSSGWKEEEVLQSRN
# Procedure, shortened: as §1
# CRX = CRX (Homo sapiens, UniProt O43186 1-299); conditions: protein: recombinant; tags: N-terminal GST; dsDNA, one strand shown
# Procedure, shortened: as §1
# ETV1 = ETV1 (Homo sapiens, UniProt P50549 1-477); conditions: protein: recombinant; tags: N-terminal GST; dsDNA, one strand shown
# Procedure, shortened: as §1
# ETV3L = molecular target: T8, ETV3L (Homo sapiens, UniProt Q6ZN32 1-361); conditions: protein: recombinant; tags: N-terminal GST; dsDNA, one strand shown
# T8 sequence: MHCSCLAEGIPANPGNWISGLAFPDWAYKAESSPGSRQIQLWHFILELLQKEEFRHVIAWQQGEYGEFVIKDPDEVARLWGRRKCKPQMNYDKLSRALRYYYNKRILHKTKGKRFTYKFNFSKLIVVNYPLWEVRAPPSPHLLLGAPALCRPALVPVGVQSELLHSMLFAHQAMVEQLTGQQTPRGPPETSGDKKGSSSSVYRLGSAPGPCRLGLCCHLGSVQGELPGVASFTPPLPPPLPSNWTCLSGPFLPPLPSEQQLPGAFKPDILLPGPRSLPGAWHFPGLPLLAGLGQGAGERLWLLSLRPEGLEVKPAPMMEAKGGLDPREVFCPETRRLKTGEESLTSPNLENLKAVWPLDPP
# Procedure, shortened: as §1
# SPDEF = molecular target: T9, SPDEF (Homo sapiens, UniProt O95238 1-335); conditions: protein: recombinant; tags: N-terminal GST; dsDNA, one strand shown
# T9 sequence: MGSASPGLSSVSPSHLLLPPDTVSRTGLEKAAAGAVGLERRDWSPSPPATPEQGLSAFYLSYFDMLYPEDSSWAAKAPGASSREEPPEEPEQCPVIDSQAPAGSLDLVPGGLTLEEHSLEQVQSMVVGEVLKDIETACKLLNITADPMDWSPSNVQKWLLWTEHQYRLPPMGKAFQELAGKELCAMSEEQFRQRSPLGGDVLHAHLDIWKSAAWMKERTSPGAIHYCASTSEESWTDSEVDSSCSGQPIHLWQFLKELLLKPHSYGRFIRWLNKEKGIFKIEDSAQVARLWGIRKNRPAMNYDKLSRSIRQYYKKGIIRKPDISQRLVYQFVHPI
# Procedure, shortened: as §1
# ETV7 = molecular target: T10, ETV7 (Homo sapiens, UniProt Q9Y603 1-341); conditions: protein: recombinant; tags: N-terminal GST; dsDNA, one strand shown
# T10 sequence: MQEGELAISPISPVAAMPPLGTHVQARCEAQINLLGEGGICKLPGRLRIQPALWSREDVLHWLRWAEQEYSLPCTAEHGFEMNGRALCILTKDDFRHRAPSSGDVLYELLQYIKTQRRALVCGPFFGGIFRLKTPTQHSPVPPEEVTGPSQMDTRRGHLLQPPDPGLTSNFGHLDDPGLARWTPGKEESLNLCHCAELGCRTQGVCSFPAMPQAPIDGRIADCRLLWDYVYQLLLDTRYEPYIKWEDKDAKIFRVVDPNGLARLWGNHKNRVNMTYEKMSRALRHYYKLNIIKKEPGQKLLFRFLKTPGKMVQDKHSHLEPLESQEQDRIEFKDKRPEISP
# Procedure, shortened: as §1
# Sequence of CRX (O43186 whole entry): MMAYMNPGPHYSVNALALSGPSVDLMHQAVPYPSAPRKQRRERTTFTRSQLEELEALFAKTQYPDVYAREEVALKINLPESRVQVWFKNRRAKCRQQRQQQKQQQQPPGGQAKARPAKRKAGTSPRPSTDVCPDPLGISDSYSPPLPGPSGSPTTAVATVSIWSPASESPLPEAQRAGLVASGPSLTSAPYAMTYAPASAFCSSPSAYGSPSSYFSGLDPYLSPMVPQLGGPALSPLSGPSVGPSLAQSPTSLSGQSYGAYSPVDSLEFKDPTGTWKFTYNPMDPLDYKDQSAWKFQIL
# Sequence of HSF1 (Q00613 whole entry): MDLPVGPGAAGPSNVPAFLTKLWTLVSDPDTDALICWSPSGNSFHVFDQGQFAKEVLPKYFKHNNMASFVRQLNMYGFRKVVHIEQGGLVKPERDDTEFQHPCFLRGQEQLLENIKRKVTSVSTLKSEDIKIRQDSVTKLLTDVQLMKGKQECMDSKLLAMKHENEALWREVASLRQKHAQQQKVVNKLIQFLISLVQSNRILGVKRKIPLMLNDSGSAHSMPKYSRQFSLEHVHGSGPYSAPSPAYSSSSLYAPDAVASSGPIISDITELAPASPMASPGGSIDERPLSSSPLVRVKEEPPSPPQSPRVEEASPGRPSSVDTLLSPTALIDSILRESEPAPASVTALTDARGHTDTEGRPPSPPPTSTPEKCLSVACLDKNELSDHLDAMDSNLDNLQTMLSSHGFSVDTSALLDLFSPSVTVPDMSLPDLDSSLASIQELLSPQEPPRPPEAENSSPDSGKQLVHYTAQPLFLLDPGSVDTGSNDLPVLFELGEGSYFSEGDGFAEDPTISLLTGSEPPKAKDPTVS
# Sequence of ETV1 (P50549 whole entry): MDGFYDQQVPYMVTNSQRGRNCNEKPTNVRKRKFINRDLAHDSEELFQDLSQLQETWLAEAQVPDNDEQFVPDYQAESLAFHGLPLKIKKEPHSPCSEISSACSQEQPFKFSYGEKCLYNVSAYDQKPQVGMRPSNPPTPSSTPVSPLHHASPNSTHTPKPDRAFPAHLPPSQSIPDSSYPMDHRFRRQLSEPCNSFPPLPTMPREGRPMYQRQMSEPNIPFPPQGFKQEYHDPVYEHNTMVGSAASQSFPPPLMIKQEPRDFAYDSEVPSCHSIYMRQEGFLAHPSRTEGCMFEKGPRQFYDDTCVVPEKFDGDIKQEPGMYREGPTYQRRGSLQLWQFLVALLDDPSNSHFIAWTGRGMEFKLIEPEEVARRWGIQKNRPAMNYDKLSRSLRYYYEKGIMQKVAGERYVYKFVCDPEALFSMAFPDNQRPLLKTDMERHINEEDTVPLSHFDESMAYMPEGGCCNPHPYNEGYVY
sequence,measurement,setting,value
TAGACA,binding signal,ELK1,"1.07 fold enrichment (6-mer frequency, TF over GST control)"
same,binding signal,GABPA,"1.01 fold enrichment (6-mer frequency, TF over GST control)"
same,binding signal,ELK3,"1.02 fold enrichment (6-mer frequency, TF over GST control)"
same,binding signal,FEV,"1.02 fold enrichment (6-mer frequency, TF over GST control)"
same,binding signal,HSF1,"1.11 fold enrichment (6-mer frequency, TF over GST control)"
same,binding signal,ELK4,"1.11 fold enrichment (6-mer frequency, TF over GST control)"
same,binding signal,ETV2,"1.01 fold enrichment (6-mer frequency, TF over GST control)"
same,binding signal,ELF3,"1.01 fold enrichment (6-mer frequency, TF over GST control)"
same,binding signal,CRX,"1.03 fold enrichment (6-mer frequency, TF over GST control)"
same,binding signal,ETV1,"1.01 fold enrichment (6-mer frequency, TF over GST control)"
same,binding signal,ETV3L,"1.01 fold enrichment (6-mer frequency, TF over GST control)"
same,binding signal,SPDEF,"1.03 fold enrichment (6-mer frequency, TF over GST control)"
same,binding signal,ETV7,"1.07 fold enrichment (6-mer frequency, TF over GST control)"
